Out of some 53,000 sequences screened, about 3,700 (7%) were called active.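 How the source made its calls: active means gene knockdowns whose robust z-score for IL-1 alpha signal is at least 2 or at most -2, so actives lie on both sides; inactive means the rest.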 The full list was thinned out, with actives kept by preference.
test: Components of the Cytosolic LPS Sensing Pathway: Gene Identification via Genome-wide siRNA Screen; details: RAW264.7 macrophages, IL-1a HTRF, actives lie on both sides, screened at 100 nM (by protocol), cells primed 5 h with Pam3CSK4 first;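 further: robust z of the log signal after scaling to non-targeting control siRNA wells of the plate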
Method in brief: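 Three distinct siRNAs per gene were tested singly at 100 nM in RAW264.7 macrophages. Following Pam3CSK4 priming and 24 hour LipidA transfection, IL-1a secretion was read by HTRF.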

Sequence | z-score
CCUACGCCAAGCAGUAUGATT against Mcm3 | 0.286 (inactive)
GGAAGACAUCAAGAUGUAATT against Rp1l1 | -1.28 (inactive)
GGGCUUCAAACCCACAGAATT against Nova2 | -1.19 (inactive)
GGAUAAGAGAAAAACAGAATT against Ect2 | 0.141 (inactive)
GGUAUCUGUGCAAGGGCAATT against Defb5 | 2.07 (active)
GGUGCCAGAUGUCAAGAAATT against Rpn2 | -0.685 (inactive)
CGGUAUAGUAGAUACUUAATT against Picalm | 2.01 (active)
CCAGUUACUAGUAAUACUCTT against Mcm3ap | -0.0482 (inactive)
GGAUCUGGAUACUUUUCCATT against Arhgap22 | -2.09 (active)
GGAAAGACCACCAAAUCCCTT against Dpy30 | 1.48 (inactive)
GCUACGUGUACCUGGAGUGTT against Cpeb1 | -0.502 (inactive)
GCUGCACGAUCGGAAUGGUTT against Ssh1 | -0.678 (inactive)
GCAACUUAAAGGCAUCUCCTT against Sntn | 1.53 (inactive)
GGAUUGUCCACAUGGAACUTT against Ccl27a | -0.112 (inactive)
GGUACUUUCGCAUCCUGCATT against Rnaseh2b | -0.397 (inactive)
CCAAUUUGUCAAAACAAUCTT against Slit2 | 0.681 (inactive)
GGAAGUCAGACAGAUUUAATT against Prss33 | 2.69 (active)
GGGUGCUGAACAGUCACAATT against Rab12 | 0.717 (inactive)
CCCAUACUAAAAUUGUUGATT against Adam29 | 0.253 (inactive)
CCUGCAUUUACUCAACUUGTT against Snrpe | -1.74 (inactive)
GGAGGUGACUAUCAUUUUUTT against Gng4 | -0.498 (inactive)
GGAAGACCUUCAGAGAGAATT against Ell2 | 4.25 (active)

Sequence | z-score
GCUUGAUCGAAGAAAGACATT against Tdrd3 | 0.709 (inactive)
GCACACCCAAUGCUCUAAGTT against Nprl3 | 1.25 (inactive)
CGCUAUGGUUUCUCAGCUUTT against Myh4 | -0.02 (inactive)
GGACUACCAAUACGAACUGTT against Il23a | 2.22 (active)
GGAAAACAACAUGAUCGUGTT against Nadk | -0.137 (inactive)
GGACCAUGAGAAAUUUAAUTT against Nr2f1 | 1.41 (inactive)
CCGAUUGAUAAAGUCACAUTT against Zfat | 0.241 (inactive)
GCUGGAUACUAAUUGCUUATT against Parva | 1.27 (inactive)
GGUGAACCCUUUGAGGAAGTT against Gstt3 | -0.42 (inactive)
GGUGACACAGUACAAGAAGTT against Rpl36a | 0.318 (inactive)
GGAUCGUGAGCUUCUAUUATT against Gask1a | 0.434 (inactive)
GCCUUGGACAAAAACACUATT against Ryk | -0.917 (inactive)
GCAACACCAGAGUAUGUUATT against Cldn34b3 | 0.794 (inactive)
GCAUCGUUAUGCGCCUCACTT against Neurog2 | 0.297 (inactive)
GGAAGACCAGCAGUUAAGATT against Grb10 | -1.56 (inactive)
CGCCUACAGCUCUAUCUUATT against 2700062C07Rik | 1.05 (inactive)
GGUCAUCAGUGAGCUGAAUTT against Rplp2 | 0.125 (inactive)
GGAUUCACUGUUUUAUUCUTT against Fap | 0.282 (inactive)
CCUAGGUGUCACCAUGAACTT against Ssx9 | 2.02 (active)
GCAUUGUGCUCAAAUCUGCTT against C1qtnf7 | -0.168 (inactive)
GGGUGCAGUGGAGUCUAUUTT against Smc1a | -1.31 (inactive)
GCUACAAAGAGUAAAACUGTT against Zfp251 | 1.01 (inactive)

Sequence | z-score
GGUACACAACCAUCCUUGATT against Olfr600 | -2.33 (active)
GCAUUGUUUUUCUAUUCAGTT against Cfhr1 | 0.531 (inactive)
CCUGGAACAUAGAUGUAUATT against Jmjd4 | 0.484 (inactive)
GCCAGUUUGUGUGCAAAAATT against Lrp1 | -0.551 (inactive)
CCAUCGGGAUUGACUAUGGTT against Dnajc27 | -0.878 (inactive)
CCAUUCUCAGGCAAAUACUTT against Pid1 | 2.11 (active)
GGCACUUGAAUUUCUAAGUTT against Cbx5 | 0.0672 (inactive)
CCACUAUGGCGACCAGAUUTT against Mfap2 | 0.0375 (inactive)
CCUUGUAUGGAGAUAUUCCTT against Aph1b | -0.573 (inactive)
GGACAACUCGAGUCUUAAATT against Poln | 1 (inactive)
GGAGAUCUAUGACAAGAAATT against Idh1 | -0.376 (inactive)
GGCAGGAGAUGGUAACUGCTT against Phc2 | 1.08 (inactive)
GGCACCUAUGAGGUUCUAUTT against Sec16b | -0.615 (inactive)
GGGAAACUCGAGAUGUGCATT against Ankmy2 | 0.944 (inactive)
GGAUUUUGUGAAUAAAUGCTT against Map2k1 | 1.31 (inactive)
CCAAGAUCGAUCAUUUUGGTT against Gm527 | -0.794 (inactive)
GGAGUUUUGUGAACUAUGATT against Slc36a3 | -2.73 (active)
GAAUAGAAGGGAAGAAAGUTT against Crb3 | -2.08 (active)
GGUAAUGGCUCACUUAAUATT against Malt1 | -0.427 (inactive)
GGGCAAACCGGAAAAACAGTT against Ccdc71 | -2.06 (active)
CCUGAAUUAUGUGUAACUUTT against Ywhab | -0.819 (inactive)
GCAAAGGUUCUAGUUGAUATT against Cct2 | -0.585 (inactive)

Sequence | z-score
GGAGGUUCUACCCUGUUCATT against Actr1a | 0.48 (inactive)
GGAUGAAAAGAUUGAACUCTT against Gart | 3.22 (active)
GGUUCACGAGCUAAGCUGUTT against Sec23b | -1.07 (inactive)
GGCUCAUCCCAAUGCUAUATT against Sdc3 | 0.304 (inactive)
GGGACACCUUCCGUAACUATT against Gcdh | -0.832 (inactive)
GGUAGCUUAGAGGACUAACTT against Cidec | -1.78 (inactive)
GUCUGCAUCACCUUCACCATT against Lhb | -0.301 (inactive)
GCAUUGUGAGACUAACGUGTT against Dusp7 | 1.08 (inactive)
GGAUAGCUUGAUCAAUCUUTT against Cisd2 | -0.13 (inactive)
GCAUGAGUUAGACCAUAAUTT against Phf12 | -2.59 (active)
GGUCAACGUAAAUUGUUCATT against Plppr5 | 2.94 (active)
GCCAGAUCAUUGUAUCAAUTT against Tmx3 | 1.27 (inactive)
GGAUAAAAAUCACCCACUGTT against Vwa8 | 0.21 (inactive)
CCGACAUUCGAGUUUUGCGTT against Rrp9 | -0.532 (inactive)
GGCUCAAAAGUCUUGGGACTT against Hells | 0.31 (inactive)
CCUAAAAGACUUCAUCCGUTT against Kcnh8 | 2.32 (active)
UCUUUGGCAACACUACCAUTT against Olfr1386 | 0.366 (inactive)
GUGGCUGACAAGUUUAUCATT against Cyp2c66 | -0.132 (inactive)
CCAAAGCCUGAAAUGGUGGTT against Cxcr4 | -2.36 (active)
CGUGAAUCACUAUACAUAATT against A630052C17Rik | -1.39 (inactive)
GGAGGGACUUACCACAAGGTT against Timeless | 0.282 (inactive)
GGAGUUCCAGAAGCUUCUATT against Vwa3b | -1.72 (inactive)

Sequence | z-score
GCCAUAUCAACUAGUGCAGTT against Siglech | 2.36 (active)
GGGCUGUGAGCUCUGUUCATT against Rspo1 | 0.188 (inactive)
GGUAGACUCUAGAUUAAGATT against Srrm2 | -0.58 (inactive)
GCUAGGUCAGGGAGUUUUATT against Exosc2 | 3.33 (active)
GGAAAGAAGAAACAUUCCUTT against Socs5 | 0.495 (inactive)
CCUAUACCCUGGAAAGGCATT against Pigz | 1.59 (inactive)
CCUUCCAACUCUUCUCCUCTT against H2-T3 | 0.915 (inactive)
CCAGCUUGUUACUAAGUAATT against Mgat3 | -0.227 (inactive)
GCAUUAAGCAAUGGCAUCATT against Cbfa2t2 | 0.21 (inactive)
AGCUGCUCUGAGUUAGAAATT against Scd2 | 0.934 (inactive)
GGAAAAGAUGCCUGUAUUUTT against Sgcd | -0.422 (inactive)
GCCCUGUAUUUUGAAUUACTT against Bmpr1b | 0.0161 (inactive)
GCCCUGAAGCCUAUAAUCATT against Nhlrc1 | 2.34 (active)
GGCUAAAUGCCGAUGUACUTT against Gapvd1 | 2.08 (active)
GCCACUCUAGCUCGUAUUGTT against Des | 0.896 (inactive)
CCUCCAGUUCAGAAUUCUATT against Surf4 | 0.634 (inactive)
GCUGUAAGGAGGAACUUCUTT against Btg1 | -1.03 (inactive)
GGUGACUCCAAGAAUGUGGTT against Wfdc1 | -0.703 (inactive)
GGGCUAUGCAGACCUGUACTT against Cyb561 | -2.45 (active)
GGUGAAACAGCGAAUAGGUTT against Zfp428 | -0.168 (inactive)

Source: PubChem BioAssay AID1508600 (Functional Genomics Laboratory (NCATS/FGL), 2020)
